Screening data from PubChem BioAssay.
Shown are actives, neighbours in structure and some others; about 7.9% of the full set was active somewhere.
NOMO-1 viab = STK33 inhibitor candidate reducing NOMO-1 cell viability; NOMO-1 AML viability, CellTiter-Glo luminescence, 72 h; inhibition, % (test concentration not listed); hit rate 7.5% among 37,000; in the data active means inhibition above about 80%
Hedgehog inh = Sonic Hedgehog pathway inhibition; Shh-LIGHT2 Gli-luciferase reporter, 30 h; inhibition, % (test concentration not listed); hit rate 2.1% among 22,000; AID 2313;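 active means mean inhibition across valid replicates above about 65%, limit read from the data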;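 further: pathway switched on by Shh-conditioned medium diluted 1 in 25 in low serum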
MITF inh = MITF inhibition. TRPM1 promoter luciferase, luminescence, 24 h. inhibition, % (test concentration not listed). hit rate 0.28% among 37,000. AID 2240; in the data active means inhibition above about 85%;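 further: human melanocyte line stably carrying TRPM1 promoter luciferase reporter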
* = called active by the depositor.

`Nc1nc(COc2cccc3cccnc23)nc(Nc2ccccc2)n1` gave NOMO-1 viab 91* and MITF inh -66.
C[C@H](CO)N1C[C@H](C)[C@H](CN(C)Cc2ccc(C(=O)O)cc2)Oc2ccc(NC(=O)Nc3ccc(F)cc3)cc2C1=O was read as NOMO-1 viab -33, Hedgehog inh -2 and MITF inh -7.
O=C(CSc1nnc(-c2ccccc2Br)o1)c1ccc2c(c1)OCCO2 was read as NOMO-1 viab 23 and MITF inh 11.
Screening CCOC(=O)c1ccc(NC(=O)c2ccc(C(C)(C)C)cc2)cc1 returned NOMO-1 viab 33, Hedgehog inh -26 and MITF inh 26.
Screening C[C@@H]1CN([C@@H](C)CO)C(=O)c2cc(NC(=O)Cn3cnnn3)ccc2O[C@H]1CN(C)C(=O)NC1CCCCC1 returned NOMO-1 viab -1, Hedgehog inh -3 and MITF inh 2.
For Cc1ccc(S(=O)(=O)N(C)C[C@H]2Oc3ccc(NC(=O)NC4CCCCC4)cc3CC(=O)N([C@@H](C)CO)C[C@H]2C)cc1 the results were NOMO-1 viab 20, Hedgehog inh 9 and MITF inh -7.
`COc1ccc(C(=O)COc2ccc(NC(=O)c3cccc([N+](=O)[O-])c3)cc2)cc1` gave NOMO-1 viab 1 and MITF inh 10.
`COc1cc(CO)cc(I)c1OCc1cccc(C(=O)O)c1` gave NOMO-1 viab 4 and MITF inh -51.
For CC(=O)Nc1cccc(NC(=O)CSc2ccccc2[N+](=O)[O-])c1 the results were NOMO-1 viab 1 and MITF inh -51.
COc1ccc(S(=O)(=O)Nc2ccc3c(c2)CC(=O)N([C@@H](C)CO)C[C@H](C)[C@@H](CN(C)C(=O)NC2CCCCC2)O3)cc1 was read as NOMO-1 viab 38, Hedgehog inh 32 and MITF inh 11.
Screening C[C@@H]1CN([C@H](C)CO)C(=O)c2cccc(NS(=O)(=O)c3ccccc3)c2O[C@@H]1CN(C)C(=O)NC1CCCCC1 returned NOMO-1 viab 17, Hedgehog inh -2 and MITF inh 2.
Screening C=C1C(=O)O[C@H]2[C@H]1[C@H](O)CC(=C)[C@@H]1CC(=O)C(C)[C@H]21 (stereo not given in full) returned NOMO-1 viab 118*, Hedgehog inh -18 and MITF inh 40.
O=C(Cc1cccs1)N1c2ccccc2Sc2ccccc21 was read as NOMO-1 viab 56 and MITF inh 3.
For C[C@@H]1CN([C@H](C)CO)C(=O)c2cccc(NC(=O)c3cnccn3)c2O[C@@H]1CN(C)C(=O)NC1CCCCC1 the results were NOMO-1 viab -4, Hedgehog inh -1 and MITF inh -10.
CSc1nnc(-c2ccccc2NC(=O)c2ccccc2)c(=O)[nH]1 was read as NOMO-1 viab 12 and MITF inh 6.
C[C@@H]1CN([C@@H](C)CO)C(=O)c2cc(NC(=O)CCN3CCOCC3)ccc2O[C@H]1CN(C)S(=O)(=O)c1ccc(Cl)cc1 was read as NOMO-1 viab -17, Hedgehog inh -31 and MITF inh 1.
Screening C[C@@H]1CCCCO[C@H](CN(C)Cc2ccc(C(F)(F)F)cc2)[C@@H](C)CN([C@H](C)CO)C(=O)c2cc(NS(=O)(=O)c3ccc(Cl)cc3)ccc2O1 returned NOMO-1 viab 82*, Hedgehog inh 21 and MITF inh 14.
For Cn1c(-c2ccc(Cl)cc2)cs/c1=N\C(=S)NCCc1ccccc1 the results were NOMO-1 viab 19, Hedgehog inh 91* and MITF inh 4.
`COC(=O)c1c(NC(=S)Nc2nc(C)cc(C)n2)sc2c1CCC2` gave NOMO-1 viab 35 and MITF inh 3.
C[C@H](CO)N1C[C@H](C)[C@H](CN(C)Cc2ccc(C(F)(F)F)cc2)Oc2c(NC(=O)Nc3ccc(C(F)(F)F)cc3)cccc2C1=O was read as NOMO-1 viab 110*, Hedgehog inh -43 and MITF inh 21.
For COc1cc(C[C@H]2C(=O)OC[C@@H]2Cc2ccc(OC)c(OC)c2)ccc1O the results were Hedgehog inh 40.
`C[C@@H]1CN([C@H](C)CO)C(=O)c2cccc(NC(=O)CCCCCC(=O)Nc3ccccc3N)c2O[C@H]1CN(C)CC1CC1` gave NOMO-1 viab 122* and MITF inh 13.
